# The campaign covered roughly 1,300 compounds. Fewer than 10 were called active. No rule for the calls is given here. Not all results are given here.
# Test system: metallo-beta-lactamase IMP-1 (Pseudomonas aeruginosa)
# Assay: IMP-1 metallo-beta-lactamase inhibitors, confirmation, selectivity assay for selective VIM-2 inhibitor project, biochemical, epi-absorbance readout, triplicate (AID 1856);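 also: 0% = enzyme with vehicle and 100% = vehicle without enzyme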
# Details: purified IMP-1, nitrocefin hydrolysis, epi-absorbance fluorescence; at 5.6 µM; active compounds read high
row,SMILES,inhibition
1,C=CCn1c(-c2ccccc2OCC)n[nH]c1=S,-2.2% (inactive)
2,Cc1cc(NCc2ccco2)n2c(nc3ccccc32)c1C#N,-3.37% (inactive)
3,O=C(COc1cc2oc(=O)c3c(c2cc1Cl)CCC3)NCCCN1CCOCC1,-1.87% (inactive)
4,CCN(CC)c1ccc2cc(C(N)=O)/c(=N\NC(=O)c3ccncc3)oc2c1,-2.41% (inactive)
5,Cc1cccn2c(=O)c(C=O)c(Nc3ccc(S(N)(=O)=O)cc3)nc12,-3.66% (inactive)
6,COc1nc(N=C(N)N)nc2c(C)cccc12,-3.85% (inactive)
7,COc1cc(NC(=O)C2=C(C)OCCS2)c(Cl)cc1C(=O)NCCN1CCN(C)CC1,-2.62% (inactive)
8,CCN1CCN(CCNC(=O)c2ccc3c(c2)NC(=O)/C(=C\c2ccc(OC)c(OC)c2)S3)CC1,-3.87% (inactive)
9,Cn1c(-c2sccc2OCc2cccc(C(F)(F)F)c2)n[nH]c1=S,-2.3% (inactive)
10,CCOC(=O)N1CCN(C(=O)C2CCN(c3ncnc4c3sc3cccc(F)c34)CC2)CC1,-2.28% (inactive)
11,Cc1cc(-c2ccc(/C=N/n3cnnc3)o2)c([N+](=O)[O-])cc1C,-2.82% (inactive)
12,CNC(=O)c1ccsc1NC(=O)c1ccc(S(=O)(=O)N2CCOCC2)cc1,-2.75% (inactive)
13,Cc1cc(C)c2nc3nc(C)cc(C)c3c(N)c2c1,-3.37% (inactive)
14,COc1ccc(-c2nn3c(-c4ccccc4)nnc3s2)cc1OC,-2.66% (inactive)
15,CCc1cc(=O)oc2cc(C)cc(OCC(=O)N3CCC[C@@H]3C(=O)O)c12,-3.22% (inactive)
16,NC(=O)C1CCN(C(=O)COc2ccc3c4c(c(=O)oc3c2)CCC4)CC1,-2.5% (inactive)
17,COc1cc(/C=N/Nc2nn3cnnc3c3ccccc23)cc(OC)c1OC,-2.07% (inactive)
18,Cc1cc([N+](=O)[O-])c(-c2ccc(/C=N/n3cnnc3)o2)cc1Cl,-2.7% (inactive)
19,COc1ccc(Nc2cc(C)nc(-n3nc(C)cc3C)n2)cc1,-4.36% (inactive)
20,COc1cc(-c2nn3c(-c4cccc(C)c4)nnc3s2)cc(OC)c1OC,-3.37% (inactive)
21,CCN1CCCC1CNC(=O)c1cc2c(=O)n(C)c3ccccc3c2n1C (configuration not stated),-1.43% (inactive)
22,COC(=O)c1c(NC(=O)c2ccc(S(=O)(=O)N3CCOCC3)cc2)sc2c1CCN(C(C)C)C2,-3.07% (inactive)
23,Cc1nc2ccccc2c2oc(C(=O)NCCCN3CCC(C)CC3)cc12,-2.57% (inactive)
24,O=C(NCCCN1CCOCC1)c1cnn2c(-c3ccccc3)cc(-c3ccccc3)nc12,-1.31% (inactive)
25,CCOc1cc(/C=C2\SC(N3CCCC(C)C3)=NC2=O)ccc1O (configuration not stated),-1.58% (inactive)
26,CN1CCN(c2ccc(NC(=O)c3ccc4c(c3)[nH]c(=O)n4Cc3ccc(F)cc3)cc2)CC1,-2.45% (inactive)

row,SMILES,inhibition
1,Nc1cccc2c1C(=O)N(Cc1nnc(-c3ccccc3Br)o1)C2=O,-1.84% (inactive)
2,O=C(NC(=S)Nc1ccccc1C(=O)O)c1ccc(-c2ccc(Br)cc2)o1,-2.92% (inactive)
3,Cn1c2ccccc2c(=O)c2c(O)cccc21,1.94% (inactive)
4,O=c1[nH]c(-c2ccccc2)c(-c2ccccc2)[nH]1,-1.69% (inactive)
5,COc1ccc(/C=N/N(C)C2=NS(=O)(=O)c3ccccc32)cc1OC,-2.33% (inactive)
6,CCOc1cc(/C=C2\SC(N3CCCCC3)=NC2=O)ccc1O,-4.28% (inactive)
7,CCN1CCN(C(=O)Cn2nc(C)n3c(cc4c(OC)cccc43)c2=O)CC1,-3.39% (inactive)
8,Clc1cc(-c2ccc(/C=N/n3cnnc3)o2)ccc1Br,-2.66% (inactive)
9,Nc1nnc2c(C(F)(F)F)nc3ccccc3n12,-2.31% (inactive)
10,Cc1ccc(Cl)cc1-c1ccc(/C=N/n2cnnc2)o1,-3.92% (inactive)
11,COc1ccc(CCn2c(=N)c(C(=O)NCC3CCCO3)cc3c(=O)n4cccc(C)c4nc32)cc1OC (configuration not stated),-3.13% (inactive)
12,COC(=O)c1ccc(-c2noc(CN(Cc3ccccn3)CC3CCCO3)n2)cc1 (configuration not stated),-4.37% (inactive)
13,CCOCCCNc1c(CC)c(C)c(C#N)c2nc3ccccc3n12,-2.98% (inactive)
14,O=C1Nc2cc(C(=O)N3CCC(N4CCCCC4)CC3)ccc2S/C1=C\c1ccccc1,-4.01% (inactive)
15,CCC1CCCCN1CCCNC(=O)c1cc2c(Cl)nc3ccccc3c2s1 (configuration not stated),-2% (inactive)
16,Cc1ccc2nc(C)c3c(c2c1)N(c1ccccc1)CC3,-3.39% (inactive)
17,Fc1ccc(-c2ccc(CNCc3ccccn3)o2)cc1Cl,-3.51% (inactive)
18,CC(NS(=O)(=O)c1ccccc1)c1n[nH]c(=S)n1-c1ccccc1 (configuration not stated),-3.01% (inactive)
19,Cn1c(=O)c2c(nc(N3CCOCC3)n2CCNC2=NCCC2)n(C)c1=O,-2.77% (inactive)
20,CCN(CC)CCOc1ccc2c(c1)C(=NNC(=O)c1ccccn1)c1cc(OCCN(CC)CC)ccc1-2,-6.88% (inactive)
21,CC(=O)c1ccc(-c2ccc(Cn3c(C)nc4cc(N)c(C)nc43)cc2)cc1,-2.57% (inactive)
22,CCCc1ccc(OCCNC(=O)c2ccco2)cc1,-3.83% (inactive)
23,CN(C)CCNc1ccc(-c2n[nH]c(=O)c3ccccc23)cc1[N+](=O)[O-],-3.19% (inactive)
24,COc1ccc(Cc2nnc(NS(=O)(=O)Cc3ccccc3)s2)cc1,-2.35% (inactive)
25,CC(C)(C)CC(=O)Nc1nnc(SCC(=O)NCc2cccs2)s1,-4.47% (inactive)
26,CC1CCCC(C)N1CCCNC(=O)c1cc2c(=O)n(C)c3ccccc3c2n1C (configuration not stated),-3.58% (inactive)

# Source: PubChem BioAssay AID1856 (The Scripps Research Institute Molecular Screening Center, 2009)
